Assay results as given in PubChem BioAssay AID624071 (Southern Research Specialized Biocontainment Screening …, 2012).
Calls of active or inactive are those of the source. The rule behind the calls is not given here.

Assay: protection of cells from dengue-induced CPE – secondary screen, flavivirus guanylyltransferase probe project (AID 624071)
Conditions: Dengue virus CPE inhibition assay, cell viability; series mostly up to 100 µM; CPE inhibition: at the top concentration

| Compound | CPE inhibition |
| --- | --- |
| O=C(O)CSc1cc(NS(=O)(=O)c2cccc3cccnc23)c2ccccc2c1O | 0% (inactive) |
| Cc1cc(C)c(S(=O)(=O)Nc2cc(SCC(=O)O)c(O)c3ccccc23)c(C)c1 | 0% (inactive) |
| Cc1ccc(S(=O)(=O)Nc2cc(Sc3nc(C)cc(C)n3)c(O)c3ccccc23)cc1 | 0% (inactive) |
| O=C(O)CSc1cc(NS(=O)(=O)c2ccc(F)cc2)c2ccccc2c1O | 0% (inactive) |
| Cn1c(=O)c2[nH]c(-c3ccc(Cl)cc3)c(O)c2n(C)c1=O | 0% (inactive) |
| O=C(O)CSc1cc(NS(=O)(=O)c2cccc([N+](=O)[O-])c2)c2ccccc2c1O | 0% (inactive) |
| O=[N+]([O-])c1cccc(S(=O)(=O)Nc2cc(SCc3ccccc3)c(O)c3ccccc23)c1 | 0% (inactive) |
| O=C(O)CSc1cc(NS(=O)(=O)c2ccc(Cl)cc2)c2ccccc2c1O | 0% (inactive) |
| O=C(O)CSc1cc(NS(=O)(=O)c2ccc(Br)cc2)c2ccccc2c1O | 0% (inactive) |
| COc1ccc(OC)c(S(=O)(=O)Nc2cc(SCC(=O)O)c(O)c3ccccc23)c1 | 0% (inactive) |
| O=S(=O)(Nc1cc(SCc2ccccc2)c(O)c2ccccc12)c1ccc(Cl)cc1 | 0% (inactive) |
| O=[N+]([O-])c1cccc(S(=O)(=O)Nc2cc(Sc3nc4ccccc4s3)c(O)c3ccccc23)c1 | 0% (inactive) |
| O=S(=O)(Nc1cc(Cl)c(O)c2ccccc12)c1ccc(F)cc1 | 0% (inactive) |
| Cn1c(=O)c2[nH]c(-c3ccccc3)c(O)c2n(C)c1=O | 0% (inactive) |
| O=S(=O)(Nc1cc(Sc2ccccc2)c(O)c2ccccc12)c1ccc(F)cc1 | 0% (inactive) |
| Cc1ccc(S(=O)(=O)Nc2cc(SCC(=O)O)c(O)c3ccccc23)cc1 | 0% (inactive) |
| O=S(=O)(Nc1cc(Sc2ncn[nH]2)c(O)c2ccccc12)c1ccc(F)cc1 | 0% (inactive) |
| Cc1cc(F)ccc1S(=O)(=O)Nc1cc(SCC(=O)O)c(O)c2ccccc12 | 0% (inactive) |
